This passage reports outcome and AC50 results from PubChem BioAssay (EPA / NIEHS).

Experiment [1] is described as follows: ATG_TGFb_CIS: Attagene CIS-FACTORIAL HepG2 Assay for human Transforming Growth Factor (TGF) (AID 2282967). Conditions: HepG2 Attagene CIS TGFb reporter, mRNA transcription; actives raise or lower the signal. The gist of the method: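 Transcript-level reporter readout: HepG2 transfectants, 24 h exposure, RNA to cDNA, reporter-specific PCR, fluorescent primer extension, capillary sizing against ROX standards. Gain- or loss-of-signal relative to DMSO.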

Experiment [2] can be described thus: ATG_VDRE_CIS: Attagene CIS-FACTORIAL HepG2 Assay for human Vitamin D Receptor Element (VDRE) (AID 2282968). To be noted: HepG2 VDRE cis-reporter transcription, actives raise or lower the signal. A digest of the protocol:
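RT-PCR/CE readout of reporter mRNA; HepG2, transient transfection, 24 h dosing; DMSO baseline; bidirectional analysis.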

Experiment [3] addresses Estrogen receptor (Homo sapiens) (UniProt P03372). In words: ATG_ERa_TRANS: Attagene TRANS-FACTORIAL HepG2 Assay for human Estrogen Receptor alpha (ERa) (AID 2282970; active = hit-call score of the fitted dose curve at least 0.9, where 1 is the maximum). Conditions: HepG2 Attagene TRANS ERa GAL4 reporter, mRNA. The gist of the method:
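After 24 h of compound treatment, RNA from HepG2 cells bearing transfected GAL4-UAS reporter constructs is converted to cDNA, amplified and fluorescently labelled. Capillary electrophoresis resolves the ERa-linked reporter; DMSO serves as negative control.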

The target in experiment [4] is Steroid hormone receptor ERR1 (Homo sapiens) (UniProt P11474). In words: ATG_ERRa_TRANS: Attagene TRANS-FACTORIAL HepG2 Assay for human Estrogen-Related Receptor alpha (ERRa) (AID 2282971; active = hit-call score of the fitted dose curve at least 0.9, where 1 is the maximum). Conditions: HepG2 Attagene TRANS reporter, ERRa transactivation. The gist of the method:
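Transfected HepG2, 24 h dosing, ERRa-Gal4 chimera driving GAL4-UAS reporter. Readout: reporter mRNA via RT-PCR plus capillary electrophoresis (fluorescence). Positive direction vs DMSO control.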

The target of experiment [5] is X-box-binding protein 1 (Homo sapiens) (UniProt P17861). In words: ATG_Xbp1_CIS: Attagene CIS-FACTORIAL HepG2 Assay for human X-box Binding Protein 1 (XBP1) (AID 2282972). Conditions: HepG2 XBP1 cis-element reporter, Attagene multiplex; actives raise or lower the signal. A digest of the protocol:
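Fluorescence-labelled cDNA fragments from reporter transcripts, separated by capillary electrophoresis, give the signal. Source: HepG2 cells transfected with promoter-driven reporter units, harvested 24 h post-dose. DMSO served as reference for bidirectional curve fitting.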

The target of experiment [6] is Glucocorticoid receptor (Homo sapiens) (UniProt P04150). Description: ATG_GR_TRANS: Attagene TRANS-FACTORIAL HepG2 Assay for human Glucocorticoid Receptor (GR) (AID 2282978; active = hit-call score of the fitted dose curve at least 0.9, where 1 is the maximum;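 also: activators score as hits since higher reporter transcript over DMSO is fitted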). Conditions: HepG2 Attagene TRANS GR reporter, mRNA transcription. A digest of the protocol:
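In this trans-factorial format, exogenous NR-GAL4 chimeric proteins in transfected HepG2 cells regulate GAL4-UAS reporter transcription. After 24 h treatment, reporter mRNA induction relative to DMSO is read by RT-PCR and capillary electrophoresis.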

Experiment [7] can be described thus: ATG_M_06_TRANS: Attagene TRANS-FACTORIAL HepG2 Assay for M06 Transcription Factor (Internal Marker) (AID 2282983; active = hit-call score of the fitted dose curve at least 0.9, where 1 is the maximum). Conditions: HepG2 Attagene TRANS M06 internal marker reporter. A digest of the protocol:
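After a 24 h chemical treatment of transfected HepG2, RNA underwent DNase I treatment, reverse transcription and reporter-specific PCR; labelled, HpaI-digested products were sized by capillary electrophoresis. Signal increase relative to DMSO defined activity.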

The target of experiment [8] is Transcriptional activator Myb (Homo sapiens) (UniProt P10242). In words: ATG_Myb_CIS: Attagene CIS-FACTORIAL HepG2 Assay for human Myeloblastosis (Myb) Proto-Oncogene Transcription Factor (AID 2282986). Conditions: HepG2 Attagene CIS-FACTORIAL Myb reporter transcription; actives raise or lower the signal. A digest of the protocol: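 Steps: transfect HepG2 with cis-regulated reporter units; dose with chemical for 24 h; isolate RNA, reverse-transcribe, PCR-amplify and FAM-label reporter sequences; digest with HpaI; resolve by capillary electrophoresis. Activity fitted in both directions relative to DMSO.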

Experiment [9] deals with Nuclear respiratory factor 1 (Homo sapiens) (UniProt Q16656). Description: ATG_NRF1_CIS: Attagene CIS-FACTORIAL HepG2 Assay for human Nuclear Respiratory Factor 1 (NRF1) Orphan Gene (AID 2282987). Conditions: HepG2 NRF1 cis-element reporter, Attagene multiplex; actives raise or lower the signal. The gist of the method: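 Fluorescence intensity of labelled reporter cDNA fragments, resolved by capillary electrophoresis, served as readout for NRF1 cis-element activity. Transiently transfected HepG2 cells were dosed for 24 hours; activity in either direction was fitted against DMSO negative control.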

A short description of experiment [10]: ATG_NFI_CIS: Attagene CIS-FACTORIAL HepG2 Assay for human Nuclear Factor I (NFI) (AID 2282989). To be noted: HepG2 cis-regulatory reporter, NFI response element transcription; actives raise or lower the signal. A digest of the protocol:
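After transient transfection of HepG2 with cis-promoter reporter constructs and 24 h dosing, RNA is reverse-transcribed, amplified, 6-FAM end-labelled and HpaI-digested before capillary analysis. Bidirectional curve fitting against DMSO.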

Experiment [11] in a line: ATG_M_19_TRANS: Attagene TRANS-FACTORIAL HepG2 Assay for M19 Transcription Factor (Internal Marker) (AID 2282974; active = hit-call score of the fitted dose curve at least 0.9, where 1 is the maximum). Conditions: HepG2 Attagene TRANS-FACTORIAL M19 internal marker reporter. The gist of the method: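 Cells: human HepG2, transiently transfected with multiplexed reporter transcription units. Exposure: 24 h. Detection: RT-PCR of reporter mRNA with capillary electrophoresis. Analysis: gain-of-signal vs DMSO.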

Experiment [12] concerns the target Oxysterols receptor LXR-beta (Homo sapiens) (UniProt P55055). In words: ATG_LXRb_TRANS: Attagene TRANS-FACTORIAL HepG2 Assay for human Liver X Receptor beta (LXRb) (AID 2282981; active = hit-call score of the fitted dose curve at least 0.9, where 1 is the maximum). To be noted: HepG2 Attagene TRANS GAL4-LXRb reporter, mRNA. The gist of the method: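 In this TRANS format, exogenous chimeric NR-Gal4 protein activity, not endogenous factors, drives reporter expression in transfected human HepG2 cells. Exposure lasted 24 h; reporter mRNA was read by fluorescent capillary electrophoresis.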

The target of experiment [13] is Hepatocyte nuclear factor 4-alpha (Homo sapiens) (UniProt P41235). Description: ATG_HNF4a_TRANS: Attagene TRANS-FACTORIAL HepG2 Assay for human Hepatocyte Nuclear Factor 4 alpha (HNF4a) (AID 2282982; active = hit-call score of the fitted dose curve at least 0.9, where 1 is the maximum). Conditions: HepG2 HNF4a transactivation reporter, mRNA readout. The gist of the method:
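Cells used were human HepG2, transiently carrying GAL4-UAS reporter units read out against exogenous NR-GAL4 chimeras. Reporter transcript levels after 24 h dosing were quantified by fluorescent RT-PCR and capillary electrophoresis.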

Experiment [14] is described as follows: ATG_M_32_TRANS: Attagene TRANS-FACTORIAL HepG2 Assay for M32 Transcription Factor (Internal Marker) (AID 2282984; active = hit-call score of the fitted dose curve at least 0.9, where 1 is the maximum;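 also: transcript level of a background control reporter unit measured by RT-PCR and capillary electrophoresis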). Conditions: HepG2 Attagene TRANS M32 internal marker reporter. A digest of the protocol:
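Human hepatoma HepG2, transient MRTU transfection, 24 h treatment. RNA → RT-PCR → fluorescent primer extension → HpaI digest (2 h, 37 C) → CE. Positive-direction fit vs DMSO.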

Experiment [15] in a line: ATG_GAL4_TRANS: Attagene TRANS-FACTORIAL HepG2 Assay for GAL4 (Internal Marker) (AID 2282976; active = hit-call score of the fitted dose curve at least 0.9, where 1 is the maximum). Conditions: HepG2 Attagene TRANS GAL4 internal marker reporter. A digest of the protocol: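 RT-PCR/capillary electrophoresis readout of reporter mRNA. HepG2, transient MRTU transfection (GAL4-UAS reporters), 24 h compound exposure. Background-control endpoint, positive direction vs DMSO baseline.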

For experiment [16], the target named is Nuclear receptor subfamily 4 group A member 2 (Homo sapiens) (UniProt P43354). Description: ATG_NURR1_TRANS: Attagene TRANS-FACTORIAL HepG2 Assay for human Nuclear Receptor Related Protein 1 (NURR1) (AID 2282985; active = hit-call score of the fitted dose curve at least 0.9, where 1 is the maximum). Conditions: HepG2 Attagene TRANS reporter, mRNA readout. The gist of the method: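 After 24 h chemical dosing, total RNA from transiently transfected HepG2 cells was reverse-transcribed and reporter cDNA PCR-amplified, FAM-labelled and analysed by capillary electrophoresis. Activity fitted in positive direction, DMSO as negative control.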

Experiment [17] addresses Estrogen-related receptor gamma (Homo sapiens) (UniProt P62508). In words: ATG_ERRg_TRANS: Attagene TRANS-FACTORIAL HepG2 Assay for human Estrogen-Related Receptor gamma (ERRg) (AID 2282977; active = hit-call score of the fitted dose curve at least 0.9, where 1 is the maximum;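 also: hits increase reporter signal over DMSO so potencies reflect activators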). To be noted: HepG2 Attagene TRANS reporter, ERRg transactivation. A digest of the protocol: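 Transfect HepG2 with multiple GAL4-UAS reporter transcription units; dose chemicals 24 h; isolate RNA, reverse-transcribe with oligo(dT), PCR-amplify, label with 6-FAM, digest with HpaI; size fragments by capillary electrophoresis. DMSO serves as negative control.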

Experiment [18] deals with Bile acid receptor (Homo sapiens) (UniProt Q96RI1). Description: ATG_FXR_TRANS: Attagene TRANS-FACTORIAL HepG2 Assay for Farnesoid X Receptor (FXR) (AID 2282979; active = hit-call score of the fitted dose curve at least 0.9, where 1 is the maximum;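 also: hits raise reporter mRNA above DMSO so AC50 marks FXR activation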). To be noted: HepG2 Attagene TRANS FXR-GAL4 reporter transcription. The gist of the method: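 Read-out: fluorescent reporter transcripts quantified by capillary electrophoresis after RT-PCR of total RNA. Source cells were HepG2 transiently carrying chimeric NR-GAL4 plus GAL4-UAS reporter units, dosed 24 h. Activity fitted upward relative to DMSO baseline.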

Results filed as inconclusive are left out. Where a structure was tested more than once in an assay, its records may differ in their call. Calls of active or inactive are those of the source. The calls were made as follows, unless noted: active = hit-call score of the fitted dose curve at least 0.9, where 1 is the maximum; inactive = score below 0.9.

Chain of Nuclear receptor subfamily 4 group A member 2 (Homo sapiens) (P43354 whole entry, looked up): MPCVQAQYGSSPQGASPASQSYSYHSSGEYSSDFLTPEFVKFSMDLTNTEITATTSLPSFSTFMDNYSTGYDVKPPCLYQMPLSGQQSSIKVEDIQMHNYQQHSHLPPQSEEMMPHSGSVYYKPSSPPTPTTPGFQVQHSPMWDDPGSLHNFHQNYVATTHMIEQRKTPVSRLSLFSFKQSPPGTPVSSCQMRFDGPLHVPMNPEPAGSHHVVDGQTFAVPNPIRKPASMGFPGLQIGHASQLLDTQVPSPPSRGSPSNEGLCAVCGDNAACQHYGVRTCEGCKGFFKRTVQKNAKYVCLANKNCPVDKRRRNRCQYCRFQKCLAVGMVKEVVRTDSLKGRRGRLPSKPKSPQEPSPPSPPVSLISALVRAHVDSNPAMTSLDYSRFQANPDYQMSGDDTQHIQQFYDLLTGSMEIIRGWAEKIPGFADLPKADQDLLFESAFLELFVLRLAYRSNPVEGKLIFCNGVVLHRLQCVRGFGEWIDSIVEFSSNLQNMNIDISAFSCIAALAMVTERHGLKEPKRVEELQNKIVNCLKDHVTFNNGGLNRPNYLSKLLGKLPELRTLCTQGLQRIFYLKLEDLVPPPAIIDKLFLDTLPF
Chain of Estrogen-related receptor gamma (Homo sapiens) (P62508 whole entry, looked up, the tested form may be a part): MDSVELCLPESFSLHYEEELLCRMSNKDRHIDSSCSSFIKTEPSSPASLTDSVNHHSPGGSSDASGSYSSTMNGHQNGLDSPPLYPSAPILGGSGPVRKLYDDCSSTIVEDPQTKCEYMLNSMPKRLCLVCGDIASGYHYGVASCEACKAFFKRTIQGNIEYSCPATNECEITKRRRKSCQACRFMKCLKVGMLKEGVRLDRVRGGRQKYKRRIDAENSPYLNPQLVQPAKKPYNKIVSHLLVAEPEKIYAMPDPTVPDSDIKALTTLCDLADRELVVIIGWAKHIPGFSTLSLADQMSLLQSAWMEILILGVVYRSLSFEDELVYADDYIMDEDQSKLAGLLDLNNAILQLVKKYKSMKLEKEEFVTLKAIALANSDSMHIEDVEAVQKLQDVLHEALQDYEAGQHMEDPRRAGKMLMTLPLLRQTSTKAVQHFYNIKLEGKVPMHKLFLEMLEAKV
Chain of Nuclear respiratory factor 1 (Homo sapiens) (Q16656 whole entry, looked up, the tested form may be a part): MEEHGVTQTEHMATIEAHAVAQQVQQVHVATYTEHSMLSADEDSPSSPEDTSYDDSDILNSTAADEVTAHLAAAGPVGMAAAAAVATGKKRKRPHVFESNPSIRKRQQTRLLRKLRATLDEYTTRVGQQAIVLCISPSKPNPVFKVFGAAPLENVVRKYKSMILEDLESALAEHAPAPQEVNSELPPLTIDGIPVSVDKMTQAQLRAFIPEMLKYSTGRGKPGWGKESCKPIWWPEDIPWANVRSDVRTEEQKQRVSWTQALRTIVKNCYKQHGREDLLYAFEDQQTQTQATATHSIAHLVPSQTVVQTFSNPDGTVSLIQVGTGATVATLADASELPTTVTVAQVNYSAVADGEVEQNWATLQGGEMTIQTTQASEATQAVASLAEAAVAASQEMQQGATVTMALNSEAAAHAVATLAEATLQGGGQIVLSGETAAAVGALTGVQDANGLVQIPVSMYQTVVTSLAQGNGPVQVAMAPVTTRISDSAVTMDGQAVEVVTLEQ
Chain of Oxysterols receptor LXR-beta (Homo sapiens) (P55055 whole entry, looked up, the tested form may be a part): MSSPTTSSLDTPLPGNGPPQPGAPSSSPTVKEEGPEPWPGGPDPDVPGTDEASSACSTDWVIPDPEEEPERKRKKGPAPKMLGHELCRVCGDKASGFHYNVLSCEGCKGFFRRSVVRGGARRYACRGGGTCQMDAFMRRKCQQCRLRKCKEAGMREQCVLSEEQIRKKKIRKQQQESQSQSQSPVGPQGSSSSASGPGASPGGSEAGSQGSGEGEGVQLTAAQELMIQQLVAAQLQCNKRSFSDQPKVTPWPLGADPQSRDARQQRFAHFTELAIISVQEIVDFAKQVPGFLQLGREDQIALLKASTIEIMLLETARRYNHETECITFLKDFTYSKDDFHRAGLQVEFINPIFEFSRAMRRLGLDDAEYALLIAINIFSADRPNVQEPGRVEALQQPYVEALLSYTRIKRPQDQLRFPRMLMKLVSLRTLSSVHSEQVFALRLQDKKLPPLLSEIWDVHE
Chain of Glucocorticoid receptor (Homo sapiens) (P04150 whole entry, looked up, the tested form may be a part): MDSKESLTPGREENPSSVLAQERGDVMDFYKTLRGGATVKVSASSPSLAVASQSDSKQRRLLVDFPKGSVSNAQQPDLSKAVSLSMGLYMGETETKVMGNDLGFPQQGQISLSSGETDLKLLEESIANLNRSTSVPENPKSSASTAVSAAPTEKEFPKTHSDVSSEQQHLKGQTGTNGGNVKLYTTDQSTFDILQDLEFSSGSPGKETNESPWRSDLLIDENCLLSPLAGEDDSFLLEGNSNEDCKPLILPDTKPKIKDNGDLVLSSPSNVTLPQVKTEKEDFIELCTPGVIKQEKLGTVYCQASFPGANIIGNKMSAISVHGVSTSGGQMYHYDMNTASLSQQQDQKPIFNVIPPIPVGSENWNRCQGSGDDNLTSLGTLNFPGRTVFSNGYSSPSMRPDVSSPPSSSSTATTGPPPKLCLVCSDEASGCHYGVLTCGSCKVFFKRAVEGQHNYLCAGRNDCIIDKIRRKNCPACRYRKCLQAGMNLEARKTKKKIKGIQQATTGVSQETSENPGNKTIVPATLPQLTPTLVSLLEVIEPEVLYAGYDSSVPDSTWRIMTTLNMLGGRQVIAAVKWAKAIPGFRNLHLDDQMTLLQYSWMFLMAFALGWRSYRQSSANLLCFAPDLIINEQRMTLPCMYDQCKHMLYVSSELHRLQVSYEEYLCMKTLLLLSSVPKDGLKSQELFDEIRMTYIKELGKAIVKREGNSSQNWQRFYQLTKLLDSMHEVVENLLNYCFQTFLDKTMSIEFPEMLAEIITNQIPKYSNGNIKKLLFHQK
Chain of Steroid hormone receptor ERR1 (Homo sapiens) (P11474 whole entry, looked up, the tested form may be a part): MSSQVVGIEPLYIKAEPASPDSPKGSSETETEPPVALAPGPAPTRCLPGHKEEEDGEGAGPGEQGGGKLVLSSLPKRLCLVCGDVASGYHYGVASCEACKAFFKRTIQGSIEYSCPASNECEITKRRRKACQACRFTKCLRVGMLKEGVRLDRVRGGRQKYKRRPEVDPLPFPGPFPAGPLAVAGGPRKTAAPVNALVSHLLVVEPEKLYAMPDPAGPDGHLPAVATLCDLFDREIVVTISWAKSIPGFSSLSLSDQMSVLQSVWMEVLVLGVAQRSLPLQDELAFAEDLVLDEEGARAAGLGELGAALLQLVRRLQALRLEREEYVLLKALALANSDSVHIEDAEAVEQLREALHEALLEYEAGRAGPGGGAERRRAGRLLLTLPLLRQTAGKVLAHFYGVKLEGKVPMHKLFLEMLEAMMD
Chain of Estrogen receptor (Homo sapiens) (P03372 whole entry, looked up, the tested form may be a part): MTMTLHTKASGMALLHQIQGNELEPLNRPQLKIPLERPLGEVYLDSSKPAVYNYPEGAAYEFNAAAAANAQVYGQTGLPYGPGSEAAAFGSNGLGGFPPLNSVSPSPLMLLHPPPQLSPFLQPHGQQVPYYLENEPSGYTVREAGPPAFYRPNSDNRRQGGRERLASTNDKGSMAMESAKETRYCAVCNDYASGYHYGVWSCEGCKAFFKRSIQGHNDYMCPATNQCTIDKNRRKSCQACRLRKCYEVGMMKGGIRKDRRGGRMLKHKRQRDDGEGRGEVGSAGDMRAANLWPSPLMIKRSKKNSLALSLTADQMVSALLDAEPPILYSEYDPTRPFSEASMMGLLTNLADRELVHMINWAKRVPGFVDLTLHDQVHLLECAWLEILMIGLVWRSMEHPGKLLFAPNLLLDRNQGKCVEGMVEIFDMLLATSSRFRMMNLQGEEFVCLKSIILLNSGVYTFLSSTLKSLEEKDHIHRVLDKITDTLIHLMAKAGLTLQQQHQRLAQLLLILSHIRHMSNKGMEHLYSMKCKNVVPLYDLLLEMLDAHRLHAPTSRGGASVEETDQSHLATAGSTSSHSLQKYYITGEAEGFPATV
Chain of X-box-binding protein 1 (Homo sapiens) (P17861 whole entry, looked up, the tested form may be a part): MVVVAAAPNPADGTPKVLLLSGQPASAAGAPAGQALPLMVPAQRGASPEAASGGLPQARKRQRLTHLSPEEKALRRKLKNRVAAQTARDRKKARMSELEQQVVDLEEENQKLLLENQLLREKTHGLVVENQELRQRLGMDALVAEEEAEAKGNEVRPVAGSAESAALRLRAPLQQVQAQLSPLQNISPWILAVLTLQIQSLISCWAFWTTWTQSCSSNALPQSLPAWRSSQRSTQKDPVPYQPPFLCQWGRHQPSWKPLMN
Chain of Transcriptional activator Myb (Homo sapiens) (P10242 whole entry, looked up): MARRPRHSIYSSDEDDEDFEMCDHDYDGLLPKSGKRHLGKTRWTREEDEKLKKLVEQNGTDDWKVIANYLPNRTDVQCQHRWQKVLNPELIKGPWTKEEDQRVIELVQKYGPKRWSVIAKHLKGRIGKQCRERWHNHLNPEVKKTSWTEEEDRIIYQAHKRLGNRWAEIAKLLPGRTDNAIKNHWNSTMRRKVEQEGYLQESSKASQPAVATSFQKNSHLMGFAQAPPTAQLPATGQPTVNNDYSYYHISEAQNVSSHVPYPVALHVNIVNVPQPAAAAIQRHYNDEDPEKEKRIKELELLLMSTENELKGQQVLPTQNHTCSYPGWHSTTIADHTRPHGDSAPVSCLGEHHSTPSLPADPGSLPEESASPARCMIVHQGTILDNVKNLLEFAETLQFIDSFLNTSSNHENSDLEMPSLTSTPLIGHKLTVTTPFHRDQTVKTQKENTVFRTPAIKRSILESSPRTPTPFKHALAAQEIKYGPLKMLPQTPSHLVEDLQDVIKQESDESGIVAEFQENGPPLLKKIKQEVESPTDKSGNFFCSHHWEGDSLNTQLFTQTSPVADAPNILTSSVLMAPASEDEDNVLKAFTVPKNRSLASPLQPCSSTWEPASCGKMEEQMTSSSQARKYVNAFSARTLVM

On to `C#CCOC(=O)[C@@H](C)Oc1ccc(Oc2ncc(Cl)cc2F)cc1`, for which the compound was classed as inactive in [1], in experiment [2], in experiment [3], in [4], in [5] and in experiment [6]. For the same compound, the compound was called inactive in experiment [7], in [8], in experiment [9] and in experiment [10].

As to `CCCN(CCC)C(=O)SCC`, the outcome in experiment [1], in experiment [2], in [3], in experiment [5], in experiment [11] and in experiment [6] was inactive. Further, the result in [12], in experiment [13], in experiment [7], in [14], in experiment [8] and in experiment [9] was inactive. Also, the compound was classed as inactive in experiment [10].

Consider `CC1(C)C(C=C(Cl)Cl)C1C(=O)OCc1cccc(Oc2ccccc2)c1` (configuration not stated), for which the compound was called inactive in experiment [1], in [5], in [11], in experiment [15], in [6] and in experiment [12]. Besides, the outcome in experiment [13], in [16], in [8], in [9] and in [10] was inactive. In addition, the AC50 is 10 µM (active) in experiment [2] and 25.9 µM (active) in experiment [3].

Take `c1ccc(Nc2ccccc2)cc1`: the result in experiment [1], in experiment [2], in experiment [4], in experiment [5], in experiment [17] and in experiment [13] was inactive. For the same compound, the call in experiment [7], in [14], in [8], in experiment [9] and in [10] was inactive. Further, the concentration at half-maximal activity (AC50) in [2] was 100 µM (active).

Regarding `CCC(C)OC(=O)N1CCCCC1CCO` (configuration not stated), the compound was called inactive in [1], in experiment [2], in experiment [5], in [11], in experiment [17] and in experiment [12]. For the same compound, the compound was classed as inactive in [13], in experiment [16], in experiment [8], in [9] and in [10]. The AC50 in experiment [2] was 46.5 µM (active).

In the case of `CCCN(CCC)c1c([N+](=O)[O-])cc(C(F)(F)F)c(N)c1[N+](=O)[O-]`, the call in experiment [1], in experiment [4], in experiment [5], in experiment [17], in experiment [13] and in experiment [7] was inactive. The result in experiment [8], in experiment [9] and in [10] was inactive. Moreover, the AC50 in experiment [2] was 3.57 µM (active); in experiment [3], 5.67 µM (active).

With `CCCCOC(=O)[C@@H](C)Oc1ccc(Oc2ccc(C(F)(F)F)cn2)cc1`, the compound was classed as inactive in experiment [1], in [2], in experiment [3], in experiment [5], in experiment [11] and in experiment [6]. Further, the compound was classed as inactive in experiment [18], in experiment [13], in experiment [14], in experiment [16], in experiment [8] and in experiment [9]. Moreover, the compound was called inactive in experiment [10].

As for `C#C[C@]1(O)CC[C@H]2[C@@H]3CCC4=CC(=O)CC[C@@H]4[C@H]3CC[C@@]21CC`, the call in experiment [1], in [2], in experiment [5], in experiment [11], in [15] and in [6] was inactive. Moreover, the outcome in [7], in experiment [14], in experiment [16], in experiment [8], in experiment [9] and in experiment [10] was inactive. In [2], the AC50 is 27.6 µM (active).

Broadly, the AC50 is the midpoint of the concentration-response curve, whichever way the signal moves.
